Values joined by “and” are separate entries in the source; they are usually repeats but may differ in a detail not shown here. Equal entries are not always repeated. In all, about 5,500 compounds went through this assay and about 2,000 (36%) were called active. Inconclusive results (about 18%) are left out. Rule as the data show it: active = normalized growth mostly below about 0.91 (no sharp cut-off); inconclusive = no clear call, values can overlap the other calls; inactive = mostly above about 0.92. Some of the results follow.
Assay: chemical genetic growth profiling, strain panel (AID 1159580);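 also: tested at 20 µM; growth read once vehicle control cultures reached saturation at 30 °C; 1 = growth at the plate median or of vehicle wells; lower values mean less growth of the strain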
Settings: S. cerevisiae deletion strains, growth OD

Measured: normalized growth

CC1(C)O[C@@H]2CC3C4C[C@H](F)C5=CC(=O)CC[C@]5(C)C4[C@@H](O)C[C@]3(C)[C@]2(C(=O)CO)O1 (stereo partly specified)
inactive: locus YAL013W, strain DEP1, hits give low values 1.02 | locus YAL021C, strain ccr4, hits give low values 0.971 | locus YAL026C, strain drs2, hits give low values 1.01 | locus YAL030W, strain snc1, hits give low values 1.01 | locus YBL061C, strain skt5, hits give low values 1.01 | locus YBR009C, strain hhf1, hits give low values 1 | locus YBR021W, strain FUR4, hits give low values 1.02 | locus YBR023C, strain chs3, hits give low values 1 | locus YBR171W, strain sec66, hits give low values 1.01 | locus YBR229C, strain ROT2, hits give low values 1.01 | locus YBR231C, strain swc5, hits give low values 1 | locus YBR279W, strain paf1, hits give low values 0.994 | locus YCL011C, strain gbp2, hits give low values 1 | locus YCL016C, strain dcc1, hits give low values 0.992 | locus YCL029C, strain bik1, hits give low values 1.01 | locus YCL069W, strain vba3, hits give low values 1 | locus YCR088W, strain abp1, hits give low values 1.01 | locus YDL005C, strain med2, hits give low values 1.03 | locus YDL035C, strain GPR1, hits give low values 1.01 | locus YDL040C, strain nat1, hits give low values 1.01 | locus YDL074C, strain BRE1, hits give low values 1.04 | locus YDL101C, strain DUN1, hits give low values 1.02 | locus YDL134C, strain PPH21, hits give low values 1.01 | locus YDL185W, strain tfp1, hits give low values 1.01 | locus YDL192W, strain arf1, hits give low values 1.01 | locus YDR001C, strain nth1, hits give low values 1 | locus YDR069C, strain doa4, hits give low values 1.01 | locus YDR101C, strain arx1, hits give low values 0.998 | locus YDR137W, strain rgp1, hits give low values 0.995 | locus YDR150W, strain NUM1, hits give low values 1.03 | locus YDR159W, strain sac3, hits give low values 0.939 | locus YDR162C, strain NBP2, hits give low values 1.03 | locus YDR195W, strain ref2 0.991 | locus YDR297W, strain sur2, hits give low values 1.01 | locus YDR318W, strain mcm21, hits give low values 0.999 | locus YDR334W, strain swr1, hits give low values 1.01 | locus YDR335W, strain msn5, hits give low values 1 | locus YDR388W, hits give low values 1.01 | locus YDR392W, strain spt3, hits give low values 0.931 | locus YDR502C, strain sam2, hits give low values 1 | locus YEL003W, strain gim4, hits give low values 0.999 | locus YEL037C, strain rad23, hits give low values 1.01 | locus YEL061C, strain CIN8 (second series), hits give low values 1.01 | locus YEL061C, strain CIN8, hits give low values 1.01 | locus YER015W, strain faa2, hits give low values 1.01 | locus YER016W, strain bim1, hits give low values 1 | locus YER110C, hits give low values 0.998 | locus YER111C, strain swi4, hits give low values 1 | locus YER155C, strain BEM2 (second series), hits give low values 1.03 | locus YER155C, strain BEM2, hits give low values 1 | locus YER167W, strain BCK2, hits give low values 1.01 | locus YFR010W, strain ubp6, hits give low values 1.01 | locus YGL078C, strain dbp3, hits give low values 0.995 | locus YGL086W, strain mad1, hits give low values 1 | locus YGL167C, strain pmr1, hits give low values 0.996 | locus YGL173C, strain kem1, hits give low values 1.02 | locus YGL227W, strain vid30, hits give low values 1 | locus YGL240W, strain doc1, hits give low values 1 | locus YGL248W, strain PDE1, hits give low values 1.01 | locus YGL253W, strain hxk2, hits give low values 1 | locus YGR078C, strain PAC10, hits give low values 1.02 | locus YGR135W, strain pre9, hits give low values 1 | locus YGR229C, strain SMI1, hits give low values 1.02 | locus YGR252W, strain gcn5, hits give low values 0.983 | locus YHR013C, strain ard1, hits give low values 0.994 | locus YHR027C, strain rpn1, hits give low values 1.02 | locus YHR030C, strain SLT2, hits give low values 1 and 1.02 | locus YHR079C, strain IRE1 (second series), hits give low values 0.999 | locus YHR079C, strain IRE1, hits give low values 1.03 | locus YHR094C, strain hxt1, hits give low values 1.01 | locus YHR129C, strain ARP1, hits give low values 1.01 | locus YHR142W, strain chs7, hits give low values 1 | locus YHR200W, strain rpn10, hits give low values 1.01 | locus YIL066C, strain RNR3, hits give low values 1 | locus YIL073C, strain SPO22, hits give low values 1.01 | locus YIL125W, strain kgd1, hits give low values 0.995 | locus YIR030C, strain dcg1, hits give low values 1.01 | locus YJL092W, strain hpr5, hits give low values 1.02 | locus YJL095W, strain BCK1 (second series), hits give low values 1.01 | locus YJL095W, strain BCK1, hits give low values 0.999 and 1.02 | locus YJL115W, strain asf1, hits give low values 1.01 | locus YJL129C, strain trk1, hits give low values 1.02 | locus YJL134W, strain LCB3, hits give low values 1.01 | locus YJL154C, strain vps35, hits give low values 1.01 | locus YJL164C, strain tpk1, hits give low values 0.982 | locus YJL166W, strain qcr8, hits give low values 1.01 | locus YJL168C, strain set2, hits give low values 1.01 | locus YJL187C, strain SWE1 (second series), hits give low values 1.01 | locus YJL187C, strain SWE1, hits give low values 1.01 | locus YJR043C, strain POL32, hits give low values 0.994 | locus YJR066W, strain TOR1, hits give low values 0.957

From PubChem BioAssay AID1159580 (chemical genetic matrix, 2015)
